Screening results from PubChem BioAssay.
PABP polyA inh: PABP poly(A) RNA binding inhibitors, primary screen, biochemical, fluorescence polarization, uHTS | AID 2014, 2009 | inhibition, % at 35 µM | Polyadenylate-binding protein 1 (Homo sapiens), P11940 | hit rate 1% among 290,000;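 also: calls also rest on retests at 20 µM and on dose response follow-up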
eIF4E 4G PPI: eIF4E–eIF4G protein interaction inhibitors, primary screen, biochemical, uHTS, TR-FRET, eIF4GI fragment; Eukaryotic translation initiation factor 4E (Mus musculus) + Eukaryotic translation …; TR-FRET eIF4E-eIF4GI(517-606) binding, 2 h; inhibition, % at 21.7 µM; hit rate 0.37% among 220,000; AID 782, 2007;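 active = inhibition above about 30%, limit read from the data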;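 also: 0% = full FRET control wells and 100% = background wells lacking eIF4GI fragment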
eIF4H FP inh: human eIF4H binding inhibitors, primary screen, translation initiation inhibitor project, biochemical, uHTS, fluorescence polarization; eIF4H fluorescence polarization binding assay; hit rate 0.94% among 290,000; inhibition, % at 35 µM; AID 2012, 2009; Eukaryotic translation initiation factor 4H (Homo sapiens), Q15056;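 also: calls also rest on retests at 20 µM and on dose response follow-up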
PERK inh: block of dimerizer-induced PERK translation repression, primary screen, PERK inhibitor project, CHO PERK-DD cells, SEAP luminescence, HTS; inhibition, % at 5.6 µM; hit rate 0.17% among 220,000; CHO PERK-DD fusion, SEAP luminescence translation reporter; Eukaryotic translation initiation factor 2-alpha kinase 3 (Homo sapiens), Q9NZJ5; AID 1416, 2008;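 active = inhibition above the mean inhibition of all tested compounds plus 3 SD, set separately per screening campaign, cut at about 2.9% in these data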;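 also: PERK kinase domain activated by AP20187 dimerizer at 100 nM; 0% = DMSO with dimerizer and 100% = rapamycin at 8.4 µM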
MLLE-PAM2 inh: inhibitors of PABP1 MLLE–PAM2 peptide binding, primary screen, biochemical, fluorescence polarization, FITC-PAM2, GST-MLLE | Polyadenylate-binding protein 1 (Homo sapiens), P11940 | inhibition, % at 20 µM | hit rate 0.36% among 360,000 | AID 588489, 2011; in the data active = inhibition above about 35%, passing the limit was not always enough;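 also: plate controls were DMSO wells with GST-MLLE for no effect and wells lacking GST-MLLE protein for full effect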
* hit, by the source's call; ? = inconclusive; nt = not tested or not shown; + = active, no number; [ ] = remark or other dose. This is a sample that favours compounds with a hit; in the whole collection about 1.6% have one here. Unless noted, no rule for the calls is given here.

SMILES	PABP polyA inh	eIF4E 4G PPI	eIF4H FP inh	PERK inh	MLLE-PAM2 inh
O=C(CN1C(=O)c2ccccc2C1=O)c1ccccc1	4	1	0	1	7
COC(=O)C1=C(C)NC(=S)NC1c1ccc(-c2cccc(Cl)c2)o1 (stereo unspecified)	2	-4	29	0	-16
CC(c1nc2ccccc2c(=O)[nH]1)N(C)c1ccc2ccccc2c1 (stereo unspecified)	35	10	17	0	42*
Cc1ccccc1CN1CCNC(=O)C1CC(=O)O (stereo unspecified)	7	1	2	2	3
CSc1ccccc1NC(=O)CN(C)C(C)C(=O)NC(=O)NC1CCCCC1 (stereo unspecified)	nt	nt	nt	nt	4
COc1ccc(-n2c(Cc3cc(=O)[nH]c(=O)[nH]3)nnc2SCC(=O)NC2CCCC2)cc1	26	-1	30	0	12
Cc1ccc(N=Nc2c(O)c3ccccc3[nH]c2=O)c(S(=O)(=O)N(C)C)c1	16	2	-6	3.3*	nt
CC(=O)c1cccc(NC(=O)c2c(C)nn(-c3ccccc3)c2Cl)c1	2	-2	8	0	-1
CCCCc1cn([C@@H](CCCCN)C(=O)N2CCNCC2)nn1	?	-1	?	2	49*
CC1(NC(=O)Nc2ccccc2)CCS(=O)(=O)C1 (stereo unspecified)	-3	4	-10	0	-11
O=C(/N=C1\NC(=O)C(F)(C(F)(F)F)S1)NC1CCCCC1 (stereo unspecified)	102	44*	122*	nt	-7
CCN(CC)CCCN1C(=O)CSC1c1ccc2c(c1)OCO2 (stereo unspecified)	4	10	-2	0	10
CCOc1ccc(N2C(=O)C(Cl)=C(Nc3ccccc3O)C2=O)cc1	52	7	11*	0	-5
Cc1cc(N2Cc3ccccc3C2)ccc1C=O	-6	nt	-10	nt	-2
COCCNC(=O)COc1ccc(C)cc1C(=O)c1cc(C#N)c(=O)n(C2CC2)c1	54*	5	+	1	-13
CCNS(=O)(=O)c1ccc(NC(=O)Cc2ccc(F)cc2)cc1	2	-3	4	0	4
N#Cc1c(-c2ccc(F)cc2)cc(-c2cccnc2)nc1N	0	-18	5	0	-9
C=CCOC(=O)C1=C(C)OC(N)=C(C#N)C1c1ccoc1 (stereo unspecified)	88	-9	102*	1	-20
Cc1ccc(NC(=O)c2c(-c3ccccc3Cl)noc2C)nc1	9	4	4	1	13
O=C(O)c1ccccc1SC1CC(=O)N(c2ccc3c(c2)OCO3)C1=O (stereo unspecified)	1	8	33	0	38*
COCCCNC(=S)N(CCO)Cc1cc2cc3c(cc2[nH]c1=O)OCCO3	1	nt	-5	nt	40*
CC(C)(C)OC(=O)NCCCCCNC(=O)c1[nH]cnc1C(=O)N[C@@H](Cc1ccccc1)C(=O)OCc1ccccc1	+	-2	109*	1	-5
O=C(c1cccc(Br)c1)N1CCCc2ccccc21	2	nt	4	nt	2
S=c1[nH]nc2n1CCCN2	7	3	-13	2	21
Cc1no[n+]([O-])c1COc1ccc(/C=C2\NC(=S)NC2=O)cc1	50*	1	56*	-1	nt
SMILES	PABP polyA inh	eIF4E 4G PPI	eIF4H FP inh	PERK inh	MLLE-PAM2 inh
O=C(Nc1cccc2cccnc12)c1ccc(Br)o1	-15	2	6	0	2
COc1ccccc1N(Cc1cc(=O)[nH]c2ccccc12)C(=O)c1ccccc1	-14	58*	-2	-1	-1
C=CCn1c(O)c(N=NC(=S)Nc2ccccc2F)c2cc(S(=O)(=O)N3CCOCC3)ccc21	1	1	0	-1	42*
COc1ccccc1Nc1nc(N)nc(CN2CCN(Cc3ccccc3)CC2)n1	7	-5	4	-2	9
Oc1c(Br)cc(Br)cc1/C=N/n1c(-c2ccccc2)n[nH]c1=S	14	nt	1	nt	-57
O=C(C1CCCN1S(=O)(=O)c1cccc2cccnc12)N1CCN(c2ccccc2)CC1 (stereo unspecified)	3	-1	2	0	9
O=c1[nH]cnc2scc(-c3ccc(-c4ccccc4)cc3)c12	35*	3	59	2	-7
Cc1nc2ccc(N3C(=O)CCC3=O)cc2[nH]1	5	0	0	1	7
CCCS(=O)(=O)N1CCN=C1SCc1ccc(F)cc1	11	nt	-3	nt	-4
CCCNC(=O)CSC1=N/C(=C/c2ccc(F)cc2)C(=O)N1CC	8	26	4	1	31
Cc1cc(NC(=S)N(Cc2cccc(Br)c2)CC2CCC(C(=O)O)CC2)ccc1Cl (stereo unspecified)	2	5	5	2	-22
CCc1cccc(CC)c1NC(=O)CSc1nnc(CCC(=O)O)c(=O)[nH]1	-7	-4	-10	1	39*
CC1(C)S[C@@H]2[C@H](NC(=O)[C@H](N)c3ccccc3)C(=O)N2[C@H]1C(=O)O	13*	-2	63	0	3
CCCN1CCCc2cc(CN)ccc21	92*	1	58*	-1	45*
O=C(Nc1cccnc1)c1cc2c(ccc3ccccc32)o1	-2	76*	-16	-1	-1
O=C(c1ccc(N2CCCCS2(=O)=O)cc1)N1CCN(c2ccc(N3CCOCC3)nn2)CC1	-9	-3	-12	3.0*	-8
c1ccc2c(c1)nnn2Cc1nnc2sc(-c3ccc4c(c3)OCCO4)nn12	-5	20	-5	-1	41*
COc1ccc(NC(=O)CCN2CC(C)OC(C)C2)c(OC)c1 (stereo unspecified)	-6	3	-6	0	10
Cn1c(=O)c2ncn(CC(=O)NC3CCCCCC3)c2n(C)c1=O	80*	0	-6	1	-112
Cn1c(=NC(=O)COc2ccccc2)sc2cccc(F)c21	10	-5	-5	-1	5
Cc1ccc(NC(=O)CN2C(=O)N/C(=C/c3ccco3)C2=O)cc1	59*	15	90*	0	19
N#Cc1ccsc1NC(=O)c1cccc([N+](=O)[O-])c1	0	6	14	1	2
O=Cc1cccc(OC(=O)/C=C/c2ccco2)c1	70*	nt	89*	nt	0
Cc1c(C(=O)O)sc2nc(SCC(=O)Nc3ccc(S(=O)(=O)NCCCC(=O)O)cc3)[nH]c(=O)c12	82	2	1.1*	1	-1
O=C(N/N=C/C=C/c1ccco1)/C(=C/c1ccccc1)NC(=O)c1ccccc1	+	-5	51*	0	4
Cc1c(/C=C2\SC(=Nc3cccc(C(=O)O)c3)NC2=O)c2ccccc2n1C	64*	0	0	1	-174
COC(=O)c1sc(C(=O)OC)c(C(=O)OC)c1C(=O)OC	-5	-5	-5	1	-7
